Calls of active or inactive are those of the source.
experiment: E. coli acrAB mutant growth effects, primary screen, E. coli filamentation inducers, strain DRC39, OD650, 48 h (AID 1179);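 also: screen aims at cell division blockers that make cells filament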; details: E. coli DRC39 delta-acrAB growth, higher = more signal, called active from +8 up or from −8 down

| Structure (SMILES) | z-score |
| --- | --- |
| O=C1C[C@@](C(=O)NCCN2CCOCC2)(c2ccc([N+](=O)[O-])cc2)[C@@H](c2ccc(CO)cc2I)N1CC12CC3CC(CC(C3)C1)C2 | -0.305 (inactive) |
| CCCCCN1CC=CC23O[C@@H]4C=CCCOC(=O)C4[C@H]2C(=O)N(CCCCCO)[C@@H]3C1=O (some centres undefined) | 0.67 (inactive) |
| COCCCNC(=O)[C@@H]1c2ccccc2C(=O)N(Cc2ccccc2Cl)[C@H]1c1ccc(CO)cc1 | 1.16 (inactive) |
| C=C(CCCC)/C(=C/C[C@@H](OC(C)=O)c1ccc(OCCO)cc1)c1cnc2ccccc2c1 | 1.49 (inactive) |
| COc1ccc(CCNC(=O)[C@@]2(Sc3ccc(C)cc3)CC(=O)N(C(C)C)[C@@H]2c2ccc(CO)cc2I)cc1 | -0.126 (inactive) |
| CCCC[C@@H]1C[C@H]1[C@@H](NC(=O)c1cccs1)c1ccc(-c2ccccc2)cc1 | -0.384 (inactive) |
| CN(C)CCCCCCNC(=O)[C@H]1C[C@H]2C(=O)N[C@@H](CCCCN)C(=O)N2[C@H]1c1cccc(OCCO)c1 | -0.02 (inactive) |
| C=C(C)[C@@H]1CC=C(C(O)C2C=CC3C(=O)N(c4ccccc4)C(=O)C3N2Nc2ccccc2)CC1 (some centres undefined) | -0.0871 (inactive) |
| COCCOC(=O)N1C(=O)[C@@]2(c3cc(C#CCC(C(=O)OC)C(=O)OC)ccc31)[C@H](c1ccccc1OCCO)N1[C@H](c3ccccc3)[C@H](c3ccccc3)OC(=O)[C@H]1[C@@H]2C(=O)NC[C@H](O)c1ccccc1 | 0.382 (inactive) |

experiment: RPMI8226 myeloma cell viability, profiling panel, resazurin fluorescence, basal, 24 h, PK04 Diversity Set (AID 1180); details: higher = more signal;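 also: RPMI8826 multiple myeloma cell line at 5000 cells per well; test concentration not given here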

| Structure (SMILES) | z-score |
| --- | --- |
| CCCC[C@@H]1C[C@H]1[C@@H](NC(=O)c1ccco1)c1ccc(-c2ccccc2)cc1 | -1.29 |
| O=C1O[C@@H](c2ccccc2)[C@@H](c2ccccc2)N2[C@@H](c3ccccc3OCCO)[C@]3(C(=O)Nc4ccc(C#CC5=CCCCC5)cc43)[C@@H](C(=O)N3CCCCCCC3)[C@H]12 | -4.11 |
| O=C1NC(=O)C2C1C=CC(C(O)c1cccs1)N2Nc1ccc(Cl)cc1Cl (centres undefined) | -0.229 |
| COC(=O)[C@]1(CCC(=O)OC(C)(C)C)N=C(c2ccc(OCCCO)cc2)O[C@@H]1c1ccccc1CN=[N+]=[N-] | -4.68 |
| COc1ccc(C(=O)Nc2ccc(CN3C(=O)[C@]4(O[C@H](CCO)[C@@H]([Si](C)(C)c5ccc(OC)cc5)[C@@H]4C)c4ccccc43)cc2)cc1 | -6.25 |
| CC1(C)C2C=C(C(O)C3C=CC4C(=O)NC(=O)C4N3Nc3ccc(Cl)cc3Cl)C[C@@H]1C2 (some centres undefined) | -1.79 |
| C=C(COC)C(=O)CC[C@@H](OC(C)=O)c1ccc(CO)o1 | 0.0972 |
| COC(=O)c1c(CC[C@@H](CO)NC(=O)NCCn2cc(C3(O)CCCC3)nn2)oc(C(C)=O)c1C(=O)OC | -0.581 |
| C=C(C(=O)CC[C@@H](OC(=O)c1cccnc1)c1ccccc1OCCO)C(C)C | -0.632 |
| CCOC(=O)C[C@H]1[C@H](OC(=O)c2ccc(C(=O)c3ccccc3)cc2)[C@@H](NC(=O)c2ccccc2)c2cc(OCCCO)ccc2N1C(=O)c1ccc2ccccc2n1 | -0.0826 |
| COc1cc(NN2C(C(O)c3ccco3)C=CC3C(=O)N(c4ccccc4)C(=O)C32)cc(OC)c1OC (centres undefined) | -1.08 |
| COCCCNC(=O)[C@@]1(C)c2ccccc2C(=O)N(C(C)C)[C@H]1c1ccc(CO)cc1 | -0.316 |
| COc1cc2c(cc1OC)CN(C(=O)[C@@H]1[C@H]3C(=O)O[C@H](c4ccccc4)[C@H](c4ccccc4)N3[C@H](c3ccc(O)cc3)[C@@]13C(=O)Nc1ccccc13)CC2 | 0.109 |
| O=C(NC1CC1)[C@@H]1c2ccccc2C(=O)N(Cc2ccccc2Cl)[C@H]1c1ccc(CO)cc1 | 0.69 |
| O=C1c2ccccc2[C@](Cc2ccccc2I)(C(=O)NCC(F)(F)F)[C@H](c2ccc(CO)cc2)N1Cc1ccccc1Cl | 0.417 |
| Cc1ccc(S[C@]2(C(=O)O)CC(=O)N(C(C)C)[C@@H]2c2ccc(CO)cc2I)cc1 | -1.58 |
| COc1ccc(C#Cc2ccc3c(c2)[C@]2(C(=O)N3)[C@H](C(=O)NC[C@H](O)c3ccccc3)[C@H]3C(=O)O[C@H](c4ccccc4)[C@H](c4ccccc4)N3[C@@H]2c2ccc(O)cc2)cc1 | -3.97 |
| COC(=O)[C@@]1(Cc2ccc(F)cc2)[C@H]2c3cc(C(=O)N4CCCC4)n(Cc4ccc(S(C)(=O)=O)cc4)c3C[C@H]2CN1C(=O)c1ccccc1 | -0.948 |

| Structure (SMILES) | z-score |
| --- | --- |
| O=C1C2C=CC(C(O)c3cccc4ccccc34)N(Nc3ccccc3F)C2C(=O)N1c1ccccc1 (centres undefined) | 0.0889 |
| CCCC[C@@H]1C[C@H]1[C@@H](NC(=O)c1ccco1)c1ccccc1C(F)(F)F | -0.594 |
| CC(C)NC(=O)[C@@]1(c2ccc([N+](=O)[O-])cc2)CC(=O)N(C2CCCCC2)[C@@H]1c1ccc(CO)cc1I | 0.636 |
| C=CCOC(=O)[C@H]1[C@@H]2C(=O)O[C@@H](c3ccccc3)[C@@H](c3ccccc3)N2[C@@H](c2ccc(OCCOC(=O)[C@H]3C[C@H]4C(=O)N[C@@H](CCCCNC(C)=O)C(=O)N4[C@H]3c3ccc(O)cc3)cc2)[C@]12C(=O)Nc1ccc(I)cc12 | -0.745 |
| Cc1ccc(S[C@]2(C(=O)NC3CC3)CC(=O)N(Cc3ccccc3)[C@@H]2c2ccc(CO)cc2I)cc1 | -1.71 |
| CC1CC/C=C\[C@H]2OC34C=CCN(C(C)(C)C)C(=O)[C@H]3N(CCO)C(=O)[C@@H]4C2C(=O)O1 (some centres undefined) | -0.138 |
| C=CCC(OC(C)=O)[C@@H]1[C@@H](N(Cc2ccc(-c3ccccc3)cc2)C(=O)Cc2ccc(OC)cc2)c2cc(OCCCO)ccc2N1C(=O)Cc1ccc2ccccc2c1 (some centres undefined) | -0.798 |
| COC(=O)C(CC#Cc1ccc2c(c1)[C@]1(C(=O)N2)[C@H](C(=O)Nc2nc3ccccc3s2)[C@H]2C(=O)O[C@H](c3ccccc3)[C@H](c3ccccc3)N2[C@@H]1c1ccc(O)cc1)C(=O)OC | -2 |
| O=C1C[C@@](C(=O)NCCN2CCOCC2)(c2ccc([N+](=O)[O-])cc2)[C@@H](c2ccc(CO)cc2I)N1CC12CC3CC(CC(C3)C1)C2 | -5.62 |
| CCCCCN1CC=CC23O[C@@H]4C=CCCOC(=O)C4[C@H]2C(=O)N(CCCCCO)[C@@H]3C1=O (some centres undefined) | 0.802 |
| COCCCNC(=O)[C@@H]1c2ccccc2C(=O)N(Cc2ccccc2Cl)[C@H]1c1ccc(CO)cc1 | 0.871 |
| C=C(CCCC)/C(=C/C[C@@H](OC(C)=O)c1ccc(OCCO)cc1)c1cnc2ccccc2c1 | 0.445 |
| COc1ccc(CCNC(=O)[C@@]2(Sc3ccc(C)cc3)CC(=O)N(C(C)C)[C@@H]2c2ccc(CO)cc2I)cc1 | -2.47 |
| CCCC[C@@H]1C[C@H]1[C@@H](NC(=O)c1cccs1)c1ccc(-c2ccccc2)cc1 | 0.661 |
| CN(C)CCCCCCNC(=O)[C@H]1C[C@H]2C(=O)N[C@@H](CCCCN)C(=O)N2[C@H]1c1cccc(OCCO)c1 | -0.614 |
| C=C(C)[C@@H]1CC=C(C(O)C2C=CC3C(=O)N(c4ccccc4)C(=O)C3N2Nc2ccccc2)CC1 (some centres undefined) | 0.37 |
| COCCOC(=O)N1C(=O)[C@@]2(c3cc(C#CCC(C(=O)OC)C(=O)OC)ccc31)[C@H](c1ccccc1OCCO)N1[C@H](c3ccccc3)[C@H](c3ccccc3)OC(=O)[C@H]1[C@@H]2C(=O)NC[C@H](O)c1ccccc1 | -3.62 |

Source: PubChem BioAssay
